Data published in the supplement of paper PMC4466140.

B1: unnamed (peptide)
chain: NFKRLLPRDPSEKSS
B2: unnamed (peptide)
chain: KTITLEVESSDTIDN

target: CaNbp2; experiment: SPOT peptide array binding signal intensity (averaged, normalized) (arbitrary units (background-subtracted, floor 0; scale differs between SH3 domains)); higher = stronger binding of the SH3 domain to the peptide
In short: (§1)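 E. coli BL21(DE3) was used to express GST-fused SH3 domains from four yeast species, which were then purified on glutathione Sepharose. These were incubated at 10 μg/ml in TBS-based blocking buffer overnight at 4°C on cellulose membranes carrying synthetic 15-mer peptides, in which cysteines were replaced by serines. Binding signal is the replicate average of normalized, background-subtracted spot intensity, in arbitrary units that differ between domains.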

Binder	SPOT peptide array binding signal intensity
B1	286
B2	≤ 0

target: CaRvs167; experiment: as above
In short: as §1

Binder	SPOT peptide array binding signal intensity
B1	6.33
B2	≤ 0

target: CaRvs167-3; experiment: as above
In short: as §1

Binder	SPOT peptide array binding signal intensity
B1	31.5
B2	2.5

target: CaSho1; experiment: as above
In short: as §1

Binder	SPOT peptide array binding signal intensity
B1	340
B2	≤ 0

target: CaSla1-D1-D2; experiment: as above
In short: as §1

Binder	SPOT peptide array binding signal intensity
B1	≤ 0
B2	≤ 0

target: CaSla1-D3; experiment: as above
In short: as §1

Binder	SPOT peptide array binding signal intensity
B1	1
B2	≤ 0

target: ScAbp1; experiment: as above
In short: as §1

Binder	SPOT peptide array binding signal intensity
B1	66.5
B2	1

target: ScBbc1; experiment: as above
In short: as §1

Binder	SPOT peptide array binding signal intensity
B1	≤ 0
B2	≤ 0

target: ScBem1-D1; experiment: as above
In short: as §1

Binder	SPOT peptide array binding signal intensity
B1	27
B2	≤ 0

target: ScBzz1-D1; experiment: as above
In short: as §1

Binder	SPOT peptide array binding signal intensity
B1	21
B2	8

target: ScBzz1-D2; experiment: as above
In short: as §1

Binder	SPOT peptide array binding signal intensity
B1	18
B2	≤ 0

target: ScCyk3; experiment: as above
In short: as §1

Binder	SPOT peptide array binding signal intensity
B1	105
B2	≤ 0

target: ScFus1; experiment: as above
In short: as §1

Binder	SPOT peptide array binding signal intensity
B1	308
B2	15

target: ScHof1; experiment: as above
In short: as §1

Binder	SPOT peptide array binding signal intensity
B1	3
B2	1

target: ScHse1; experiment: as above
In short: as §1

Binder	SPOT peptide array binding signal intensity
B1	2620
B2	≤ 0

target: ScLsb1; experiment: as above
In short: as §1

Binder	SPOT peptide array binding signal intensity
B1	1
B2	≤ 0

target: ScLsb2; experiment: as above
In short: as §1

Binder	SPOT peptide array binding signal intensity
B1	2
B2	≤ 0

target: ScLsb3; experiment: as above
In short: as §1

Binder	SPOT peptide array binding signal intensity
B1	83.5
B2	≤ 0

target: ScLsb4; experiment: as above
In short: as §1

Binder	SPOT peptide array binding signal intensity
B1	1
B2	≤ 0

target: ScMyo3; experiment: as above
In short: as §1

Binder	SPOT peptide array binding signal intensity
B1	2
B2	≤ 0

target: ScMyo5; experiment: as above
In short: as §1

Binder	SPOT peptide array binding signal intensity
B1	4.5
B2	≤ 0

target: ScNbp2; experiment: as above
In short: as §1

Binder	SPOT peptide array binding signal intensity
B1	35.5
B2	≤ 0

target: ScPex13; experiment: as above
In short: as §1

Binder	SPOT peptide array binding signal intensity
B1	3.5
B2	≤ 0

target: ScRvs167; experiment: as above
In short: as §1

Binder	SPOT peptide array binding signal intensity
B1	16.2
B2	≤ 0

target: ScSho1; experiment: as above
In short: as §1

Binder	SPOT peptide array binding signal intensity
B1	1040
B2	≤ 0

target: ScSla1-D1-D2; experiment: as above
In short: as §1

Binder	SPOT peptide array binding signal intensity
B1	35.5
B2	≤ 0

target: ScSla1-D3; experiment: as above
In short: as §1

Binder	SPOT peptide array binding signal intensity
B1	0.5
B2	10.2

target: SpAbp1-D1; experiment: as above
In short: as §1

Binder	SPOT peptide array binding signal intensity
B1	21
B2	≤ 0

target: SpBbc1; experiment: as above
In short: as §1

Binder	SPOT peptide array binding signal intensity
B1	1
B2	1

target: SpBzz1-D1; experiment: as above
In short: as §1

Binder	SPOT peptide array binding signal intensity
B1	17.5
B2	≤ 0

target: SpBzz1-D2; experiment: as above
In short: as §1

Binder	SPOT peptide array binding signal intensity
B1	0.5
B2	≤ 0

target: SpCyk3; experiment: as above
In short: as §1

Binder	SPOT peptide array binding signal intensity
B1	7
B2	≤ 0

target: SpHof1; experiment: as above
In short: as §1

Binder	SPOT peptide array binding signal intensity
B1	283
B2	≤ 0

target: SpHof1-2; experiment: as above
In short: as §1

Binder	SPOT peptide array binding signal intensity
B1	88
B2	≤ 0

target: SpHof1-3; experiment: as above
In short: as §1

Binder	SPOT peptide array binding signal intensity
B1	1360
B2	≤ 0

target: SpHse1; experiment: as above
In short: as §1

Binder	SPOT peptide array binding signal intensity
B1	2380
B2	≤ 0

target: SpLsb1; experiment: as above
In short: as §1

Binder	SPOT peptide array binding signal intensity
B1	≤ 0
B2	≤ 0

target: SpLsb4; experiment: as above
In short: as §1

Binder	SPOT peptide array binding signal intensity
B1	23
B2	≤ 0

target: SpMyo1; experiment: as above
In short: as §1

Binder	SPOT peptide array binding signal intensity
B1	7.25
B2	≤ 0

target: SpNbp2; experiment: as above
In short: as §1

Binder	SPOT peptide array binding signal intensity
B1	44
B2	≤ 0

target: SpPex13; experiment: as above
In short: as §1

Binder	SPOT peptide array binding signal intensity
B1	5
B2	≤ 0

target: SpRvs167; experiment: as above
In short: as §1

Binder	SPOT peptide array binding signal intensity
B1	19.3
B2	≤ 0

target: SpSla1-D1-D2; experiment: as above
In short: as §1

Binder	SPOT peptide array binding signal intensity
B1	0.5
B2	≤ 0

target: SpSla1-D3; experiment: as above
In short: as §1

Binder	SPOT peptide array binding signal intensity
B1	3
B2	≤ 0

target: AgAbp1; experiment: as above
In short: as §1

Binder	SPOT peptide array binding signal intensity
B2	0.5

target: AgBbc1; experiment: as above
In short: as §1

Binder	SPOT peptide array binding signal intensity
B2	≤ 0

target: AgBem1-D1; experiment: as above
In short: as §1

Binder	SPOT peptide array binding signal intensity
B2	≤ 0

target: AgBzz1-D1; experiment: as above
In short: as §1

Binder	SPOT peptide array binding signal intensity
B2	≤ 0

target: AgBzz1-D2; experiment: as above
In short: as §1

Binder	SPOT peptide array binding signal intensity
B2	≤ 0

target: AgCyk3; experiment: as above
In short: as §1

Binder	SPOT peptide array binding signal intensity
B2	≤ 0

target: AgFus1; experiment: as above
In short: as §1

Binder	SPOT peptide array binding signal intensity
B2	≤ 0

target: AgHof1; experiment: as above
In short: as §1

Binder	SPOT peptide array binding signal intensity
B2	≤ 0

target: AgHse1; experiment: as above
In short: as §1

Binder	SPOT peptide array binding signal intensity
B2	≤ 0

target: AgLsb1; experiment: as above
In short: as §1

Binder	SPOT peptide array binding signal intensity
B2	≤ 0

target: AgLsb4; experiment: as above
In short: as §1

Binder	SPOT peptide array binding signal intensity
B2	3

target: AgMyo5; experiment: as above
In short: as §1

Binder	SPOT peptide array binding signal intensity
B2	≤ 0

target: AgNbp2; experiment: as above
In short: as §1

Binder	SPOT peptide array binding signal intensity
B2	≤ 0

target: AgRvs167; experiment: as above
In short: as §1

Binder	SPOT peptide array binding signal intensity
B2	1.5

target: AgSho1; experiment: as above
In short: as §1

Binder	SPOT peptide array binding signal intensity
B2	≤ 0

target: AgSla1-D1-D2; experiment: as above
In short: as §1

Binder	SPOT peptide array binding signal intensity
B2	2

target: AgSla1-D3; experiment: as above
In short: as §1

Binder	SPOT peptide array binding signal intensity
B2	≤ 0

target: CaAbp1-D1; experiment: as above
In short: as §1

Binder	SPOT peptide array binding signal intensity
B2	≤ 0

target: CaAbp1-D2; experiment: as above
In short: as §1

Binder	SPOT peptide array binding signal intensity
B2	≤ 0

target: CaBbc1; experiment: as above
In short: as §1

Binder	SPOT peptide array binding signal intensity
B2	≤ 0

target: CaBem1-D1; experiment: as above
In short: as §1

Binder	SPOT peptide array binding signal intensity
B2	≤ 0

target: CaBzz1-D1; experiment: as above
In short: as §1

Binder	SPOT peptide array binding signal intensity
B2	≤ 0

target: CaBzz1-D2; experiment: as above
In short: as §1

Binder	SPOT peptide array binding signal intensity
B2	≤ 0

target: CaCyk3; experiment: as above
In short: as §1

Binder	SPOT peptide array binding signal intensity
B2	≤ 0

target: CaFus1; experiment: as above
In short: as §1

Binder	SPOT peptide array binding signal intensity
B2	≤ 0

target: CaHof1; experiment: as above
In short: as §1

Binder	SPOT peptide array binding signal intensity
B2	≤ 0

target: CaHse1; experiment: as above
In short: as §1

Binder	SPOT peptide array binding signal intensity
B2	≤ 0

target: CaLsb1; experiment: as above
In short: as §1

Binder	SPOT peptide array binding signal intensity
B2	0.5

target: CaLsb4; experiment: as above
In short: as §1

Binder	SPOT peptide array binding signal intensity
B2	≤ 0

target: CaMyo5; experiment: as above
In short: as §1

Binder	SPOT peptide array binding signal intensity
B2	≤ 0
